About 230 (0.064%) of roughly 360,000 compounds were called active. This excerpt belongs to a sample that is enriched for actives. Unmarked numbers belong to inactive results. Rule as the data show it: active = activity above about 50% (passing the limit was not always enough); inconclusive = no clear call, values can overlap the other calls.

The test deals with DNA topoisomerase I (Yersinia pestis CO92). In words: Yersinia pestis topoisomerase I inhibitors, primary screen, biochemical, cleavage product accumulation, plate reader, single point (AID 504884). Conditions: Y. pestis Topo-I cleavage product accumulation, at 10 µM, stronger effect = higher value.
In the case of `COc1cc(OC)cc(-c2cc3nc(C4CCN(C(=O)OC(C)(C)C)CC4)cc(=O)n3[nH]2)c1`, the activity is 2.04%.

`Cc1ccccc1-c1nc(CS(=O)(=O)CC(=O)N2CCc3ccccc3C2)c(C)o1`: the activity is 32.1%. The result for `O=C(COc1ccc(F)cc1)N(CC1=CCS(=O)(=O)C1)c1ccccc1` reads 3.66%. The result for `C=CCn1c(SCc2ccccc2)nc2c1c(=O)[nH]c(=O)n2C` reads 20.2%; that for `O=C(CSc1ncnc2c1oc1ccccc12)NC1CCCC1`, 2.5%; that for `O=S(=O)(c1ccc(-c2ccno2)s1)N1CCCCC1`, 0.748%.

For `Fc1ccc(Br)cc1/C=N/n1cnnc1`, the activity is 1.69%. With `CCN(CC)P(=O)(Oc1cccc(C)c1)N(CC)CC`, the activity is 2.59%. Next, `N#CC(C#N)=CN=c1ccn(Cc2ccc(Cl)cc2Cl)cc1`: 1.09%. The result for `O=C1CSC(c2cccc(F)c2)N1c1ccccc1F` (stereo not given) reads -2.91%; that for `C=C1c2cccc(OC)c2O[C@H](C(=O)OCC)[C@@H]1CCCCCC`, 39%; that for `O=C(CN1CCC(NC(=O)C2CC2)CC1)Nc1ccccc1[N+](=O)[O-]`, 2.07%.

Regarding `CCC1(C)NC(=O)N(CC(=O)N2CCN(c3cccc(Cl)c3)CC2)C1=O` (stereo not given), the activity is 2.38%. `COc1cc(NC(=O)C2=C(C)OCCS2)c(Cl)cc1C(=O)NCCN1CCN(C)CC1`: the activity is -0.826%. As for `O=S(=O)(c1cccc2nonc12)N1CCN(c2cccc(Cl)c2)CC1`, the activity was 8.66%.

Turning to `COc1c(C)c2c(c(O)c1C/C=C(\C)CCC(=O)O)C(=O)OC2`, the activity is 5.68%. Next, `O=c1c2ccccc2ncn1CCCCOc1ccccc1F`: 5.21%. Next, `CCC(CC)C(=O)Nc1c2c(nn1-c1ccc(C)cc1)CS(=O)(=O)C2`: -1.49%; `CSc1cccc(NC(=S)N(Cc2ccccc2)Cc2ccccn2)c1`: 9.55%; `CC(=O)Oc1ccc(OC(C)=O)c2c1C1C=CC2CC1`: -5.11%.

For the compound `CN1CCN(S(=O)(=O)c2cccc(C(=O)Nc3sccc3C#N)c2)CC1`, the activity was -7.33%. The result for `C=C(C)CNc1cc(S(=O)(=O)N2CCOCC2)ccc1Oc1ccccc1` reads 23%.

Turning to `CN(C)C(CNC(=O)c1ccc(S(=O)(=O)NCc2ccco2)cc1)c1ccccc1` (stereo not given), the activity is 2.31%. Next, `Cc1ccc(CNC(=O)CCS(=O)(=O)c2ccc3c(c2)CC(C)N3C(=O)C2CC2)o1` (stereo not given): 7.23%. With `Cc1ccc(Cl)cc1NC(=O)C1CCN(S(C)(=O)=O)CC1`, the activity was 6.58%.
